Consider nine compounds from PubChem BioAssay (NCI).

SMILES strings stand for the structures. This is part of a sample that, as a whole, favours compounds with a hit. Of some 83,000 tested, about 20% had one in any assay.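 Compound tested at a single concentration for 48 hours in 96-well plates; a percent growth value below 10 was scored as active.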 Values without a mark were called inactive. Activity calls are given as the source filed them.

Among the test systems are HCT-15 colon; HT29 colon; SNB-75 CNS; SNB-19 CNS; U251 CNS; PC-3 prostate; SK-MEL-5 melanoma; UACC-62 melanoma; LOX IMVI melanoma; SK-MEL-28 melanoma; EKVX NSCLC; SN12C renal; UO-31 renal; TK-10 renal; ACHN renal; CAKI-1 renal; A498 renal; CCRF-CEM leukemia; MOLT-4 leukemia.
What all share (assay): NCI-60 one-dose screen, 48 h (100 = growth as untreated, 0 = no growth, -100 = all killed)
Holding throughout (conditions): 10 µM unless noted

As for `COC(=O)c1ccc2c(C(=Nc3ccc(N(C)C(=O)CN4CCN(C)CC4)cc3)c3ccccc3)c(O)[nH]c2c1`, the growth in the assay with HCT-15 colon is 65.9%; with HT29 colon, 8.01% (active); in the assay on SNB-75 CNS, 18%; in the assay with SNB-19 CNS, 67.9%; in the assay on U251 CNS it was 45.4%; with PC-3 prostate, 67.9%. In addition, the growth with SK-MEL-5 melanoma was 68%; in the assay with UACC-62 melanoma it was 90.2%; with LOX IMVI melanoma, 33.6%; in the assay with SK-MEL-28 melanoma it was 74.5%; in the assay with EKVX NSCLC, 94%; in the assay with SN12C renal, 44.8%. The growth in the assay on UO-31 renal is 9.57% (active); in the assay with TK-10 renal it was 46.5%; in the assay with ACHN renal, 48.8%; with CAKI-1 renal, 51.8%; with A498 renal, 21.7%; with CCRF-CEM leukemia, 40.4%. In addition, in the assay with MOLT-4 leukemia, the growth is 50.5%.

For `CCCCCCCCCNCCCCCCCCC`, the growth in the assay on HCT-15 colon was 32.4%; in the assay on HT29 colon, 0.373% (active); in the assay with SNB-75 CNS, 67.2%; with SNB-19 CNS, 82.2%; in the assay with U251 CNS, 49%; with PC-3 prostate, 59.4%. The growth in the assay on SK-MEL-5 melanoma is 54.1%; in the assay on UACC-62 melanoma, 83.2%; in the assay with LOX IMVI melanoma, 41.9%; in the assay with SK-MEL-28 melanoma, 43.5%; in the assay with EKVX NSCLC, 81.9%; in the assay on SN12C renal it was 59.5%. In addition, the growth in the assay on UO-31 renal is 36.4%; in the assay on TK-10 renal it was 70.4%; with ACHN renal it was 81.5%; in the assay with CAKI-1 renal it was 42%; in the assay on A498 renal, 88.9%; in the assay on CCRF-CEM leukemia, 23.7%. In the assay with MOLT-4 leukemia, the growth was 49.7%.

For `CC#CC(=O)N1CCC[C@H]1c1nc(-c2ccc(C(=O)Nc3ccccn3)cc2)c2c(N)nccn12`, the growth was 87.8% in the assay with HCT-15 colon; 73.4% with HT29 colon; 77% in the assay on SNB-75 CNS; 90.6% in the assay on SNB-19 CNS; 83.6% in the assay with U251 CNS; 81.1% in the assay with PC-3 prostate. Besides, the growth in the assay with SK-MEL-5 melanoma is 86.6%; with UACC-62 melanoma, 77.1%; with LOX IMVI melanoma, 93.7%; in the assay on SK-MEL-28 melanoma, 88.3%; in the assay with EKVX NSCLC it was 92.1%; in the assay on SN12C renal it was 72.3%. Further, the growth in the assay with UO-31 renal was 79%; with TK-10 renal it was 72.8%; in the assay with ACHN renal it was 73.6%; in the assay on CAKI-1 renal, 72.9%; in the assay on A498 renal, 111%; in the assay on CCRF-CEM leukemia, 71.5%. The growth with MOLT-4 leukemia is 89.4%.

On to `Clc1ccc(C(Cn2ccnc2)OCc2ccsc2Cl)c(Cl)c1` (stereo unspecified), for which the growth in the assay with HCT-15 colon is 42.5%; in the assay on HT29 colon, 30%; with SNB-75 CNS, 56.4%; in the assay on SNB-19 CNS, 68.4%; in the assay with U251 CNS, 54.7%; in the assay on PC-3 prostate, 31.1%. Also, the growth in the assay on SK-MEL-5 melanoma is 31.2%; with UACC-62 melanoma it was 41.9%; in the assay on LOX IMVI melanoma it was 43.7%; in the assay on SK-MEL-28 melanoma it was 77.2%; in the assay with EKVX NSCLC, 48.4%; with SN12C renal, 65.6%. For the same compound, the growth with UO-31 renal is 25.8%; in the assay with TK-10 renal, 71.6%; in the assay with ACHN renal, 56.9%; with CAKI-1 renal, 42.4%; in the assay on A498 renal, 49.8%; with CCRF-CEM leukemia it was 43.4%. Moreover, the growth with MOLT-4 leukemia was 17.3%.

Regarding `O=C(NC1CCNCC1)c1[nH]ncc1NC(=O)c1c(Cl)cccc1Cl`, the growth with HCT-15 colon is 72.7%; in the assay with HT29 colon it was -26.7% (active); in the assay with SNB-75 CNS it was -40.7% (active); in the assay on SNB-19 CNS, 12.5%; in the assay on U251 CNS, 4.47% (active); in the assay with PC-3 prostate it was 5.97% (active). The growth was -12.8% (active) in the assay on SK-MEL-5 melanoma; -41.9% (active) in the assay on UACC-62 melanoma; 8.93% (active) in the assay with LOX IMVI melanoma; -14.5% (active) in the assay on SK-MEL-28 melanoma; 52.5% in the assay on EKVX NSCLC; 12.7% in the assay with SN12C renal. The growth with UO-31 renal is 70.6%; with TK-10 renal, 25.8%; in the assay on ACHN renal, 66.5%; with CAKI-1 renal it was 45.4%; in the assay with A498 renal, -25.3% (active); in the assay on CCRF-CEM leukemia, 11.2%. In addition, the growth in the assay with MOLT-4 leukemia was 5.67% (active).

As for `COc1cc(Nc2c(C#N)cnc3cc(OCCCN4CCN(C)CC4)c(OC)cc23)c(Cl)cc1Cl`, the growth in the assay on HCT-15 colon is 57.5%; in the assay on HT29 colon, 10.3%; in the assay on SNB-75 CNS it was 87.6%; in the assay with SNB-19 CNS, 70.4%; in the assay on U251 CNS, 65%; in the assay on PC-3 prostate, 84.7%. For the same compound, the growth in the assay with SK-MEL-5 melanoma is 62.5%; with UACC-62 melanoma, 9.83% (active); in the assay with LOX IMVI melanoma it was 33.1%; in the assay with SK-MEL-28 melanoma, 19.3%; in the assay with EKVX NSCLC, 54.9%; with SN12C renal, 51.9%. Moreover, the growth in the assay on UO-31 renal was 38.1%; in the assay on TK-10 renal it was 29.8%; in the assay on ACHN renal, 27.3%; in the assay on CAKI-1 renal, 31%; in the assay on A498 renal, 78.3%; in the assay on CCRF-CEM leukemia it was 38.9%. Also, the growth in the assay on MOLT-4 leukemia is 33.3%.

For `Cc1cc(Nc2nc(N[C@@H](C)c3ncc(F)cn3)ncc2Cl)n[nH]1`, the growth in the assay with HCT-15 colon was 58.4%; in the assay with HT29 colon, 39.1%; with SNB-75 CNS it was 88.3%; in the assay on SNB-19 CNS it was 80.9%; with U251 CNS, 52.7%; with PC-3 prostate, 81.8%. For the same compound, the growth with SK-MEL-5 melanoma is 95.9%; in the assay with UACC-62 melanoma, 65%; in the assay on LOX IMVI melanoma, 37.9%; in the assay on SK-MEL-28 melanoma, 87.8%; with EKVX NSCLC it was 99.6%; in the assay on SN12C renal it was 77.6%. The growth was 51% in the assay on UO-31 renal; 82.8% in the assay with TK-10 renal; 63.4% in the assay with ACHN renal; 70.1% in the assay with CAKI-1 renal; -2.39% (active) in the assay on A498 renal; 76.6% in the assay on CCRF-CEM leukemia. The growth in the assay with MOLT-4 leukemia was 62.3%.

Consider `CO[C@H]1C[C@@H]2CC[C@@H](C)[C@@](O)(O2)C(=O)C(=O)N2CCCC[C@H]2C(=O)O[C@H]([C@H](C)C[C@@H]2CC[C@@H](OC(=O)C(C)(CO)CO)[C@H](OC)C2)CC(=O)[C@H](C)/C=C(\C)[C@@H](O)[C@@H](OC)C(=O)[C@H](C)C[C@H](C)\C=C/C=C/C=C/1C`, for which the growth in the assay with HCT-15 colon is 27.3%; in the assay with HT29 colon, 4.55% (active); with SNB-75 CNS it was -0.0597% (active); in the assay on SNB-19 CNS, 30.6%; with U251 CNS, 19.4%; with PC-3 prostate it was 18.1%. Further, the growth with SK-MEL-5 melanoma was 12.9%; in the assay on UACC-62 melanoma it was 31.5%; with LOX IMVI melanoma, 22.5%; in the assay with SK-MEL-28 melanoma it was 34.2%; in the assay with EKVX NSCLC it was 36.8%; in the assay on SN12C renal, 34.8%. Moreover, the growth in the assay on UO-31 renal is 15.3%; in the assay with TK-10 renal, 26.1%; in the assay with ACHN renal, 32.6%; in the assay with CAKI-1 renal, 30.9%; with A498 renal it was 8.36% (active); in the assay with CCRF-CEM leukemia, 16.2%. For the same compound, the growth in the assay with MOLT-4 leukemia is 0.877% (active).

Regarding `Cc1nc(NC(=O)N2CCC[C@H]2C(N)=O)sc1-c1ccnc(C(C)(C)C(F)(F)F)c1`, the growth was 30.4% in the assay on HCT-15 colon; 4.8% (active) in the assay on HT29 colon; 24.8% in the assay on SNB-75 CNS; 66.1% with SNB-19 CNS; 33.4% in the assay with U251 CNS; 43.3% in the assay on PC-3 prostate. Moreover, the growth is 61.8% with SK-MEL-5 melanoma; 23.8% with UACC-62 melanoma; 18.8% with LOX IMVI melanoma; 49.2% in the assay with SK-MEL-28 melanoma; 41.1% with EKVX NSCLC; 57.7% in the assay on SN12C renal. For the same compound, the growth is 25.1% in the assay with UO-31 renal; 13.3% in the assay on TK-10 renal; 36.9% in the assay on ACHN renal; 17.8% in the assay with CAKI-1 renal; 1.67% (active) in the assay on A498 renal; 35.9% in the assay with CCRF-CEM leukemia. The growth in the assay on MOLT-4 leukemia was 8.66% (active).
